This is one part of a sample in which hits are shown more often than they occur.
TbPYK inhibitor – blocks Trypanosoma brucei pyruvate kinase | Q57TT1 | TbPYK enzyme, Kinase-Glo Plus ATP luminescence, 45 min | Potency, µM (titrated, usually from 76.8 µM), hits mostly inhibitors | 0.12% of 410,000 active | AID 624173; also: nearly all actives have a fitted effect of over 50% in size
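Enzyme and substrate buffer are dispensed first and compound is pin-transferred. ADP at 130 uM final then starts the reaction, which runs 45 min at room temperature. Detection reagent is added for 10 min before luminescence is imaged.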
LmPK inh – blocks Leishmania mexicana pyruvate kinase activity; purified LmPK, Kinase-Glo ATP luminescence, 1 h; Q27686; 0.37% of 290,000 active; Potency, µM (highest dose often 57.5 µM), usual class: inhibitors; AID 1721
Target sequence (Q27686 whole entry, looked up): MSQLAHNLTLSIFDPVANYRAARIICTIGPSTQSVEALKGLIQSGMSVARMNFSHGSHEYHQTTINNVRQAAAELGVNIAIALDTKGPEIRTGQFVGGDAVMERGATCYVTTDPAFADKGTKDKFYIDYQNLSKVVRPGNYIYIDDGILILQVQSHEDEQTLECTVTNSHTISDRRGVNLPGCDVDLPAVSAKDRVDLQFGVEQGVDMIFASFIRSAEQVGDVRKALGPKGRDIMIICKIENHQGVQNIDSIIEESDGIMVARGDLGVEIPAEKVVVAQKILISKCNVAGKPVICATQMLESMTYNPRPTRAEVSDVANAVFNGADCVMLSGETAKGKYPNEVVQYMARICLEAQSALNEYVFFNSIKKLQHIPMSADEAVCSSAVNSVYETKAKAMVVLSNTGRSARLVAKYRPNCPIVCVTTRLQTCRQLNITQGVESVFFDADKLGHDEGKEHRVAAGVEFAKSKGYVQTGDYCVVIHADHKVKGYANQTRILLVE
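Kinase-Glo luminescence read after 1 h RT reaction of 0.1 nM LmPK with 0.5 mM PEP and 0.1 mM ADP. Activity scaled between uninhibited and enzyme-free controls.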
Cycloheximide cs – counter-screen hit for Shiga toxin inhibitors, cycloheximide | cell reporter, cycloheximide protein synthesis inhibition counterscreen | max response, % | 12% of 300,000 active; in the data active = max response mostly above about 13%, no sharp cut-off; inactive = mostly below about 14%; also: read at 38.3 µM for the half of the compounds with a filed dose
Shiga inhibitor – blocks Shiga toxin action in Vero cells. Vero cells, Shiga toxin protein synthesis inhibition reporter. inhibition, % at 38.7 µM. 9.2% of 290,000 active. AID 2315; in the data active = inhibition mostly above about 28%, no sharp cut-off; inactive = mostly below about 43%
RE007 growth inh – less growth of the S. pombe RE007 Vpr strain; 0.21% of 360,000 active; S. pombe RE007 Vpr strain, BacTiter-Glo ATP luminescence, 24 h; Potency, µM (titrated, usually from 92.2 µM), hits mostly inhibitors; active = well fitted falling curve with a large enough effect; inconclusive = small, poorly fitted or top-dose-only effect; inactive = no such curve, though single readings can be large or run the other way; also: nearly all actives have a fitted effect of over 50% in size
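Fission yeast strain RE007, carrying one chromosomally integrated HIV-1 vpr copy, was seeded at OD 0.01 in PMG+AL medium with 23 nL pinned compound. After 24 h at 30 °C and 99% humidity, viability was read by BacTiter-Glo luminescence.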
Giardia FBPA inh – Giardia lamblia aldolase inhibition | A8B2U2 | purified Giardia FBPA | Potency, µM (highest dose often 59.6 µM), most hits filed as inhibitors | 0.71% of 290,000 active | AID 2451; also: nearly all actives have a fitted effect of over 55% in size
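40 nM FBPA preincubated 10 min at RT with compound (up to 57.5 uM final), then substrate plus GAPDH/TPI/NAD/arsenate coupling and diaphorase/resazurin added. Fluorescence read after 20 min at RT, 525/598 nm.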
A number is an active result; [ ] = dose if it differs, or a comment. Unless noted, calls follow the shape of the dose curve; as a rule, active = well fitted curve in the direction sought with a large enough effect; inconclusive = small, poorly fitted or top-dose-only effect, or another doubt; inactive = no such curve, though single readings can be large; an effect the other way counts as inactive or inconclusive.

Screening COc1ccc(-c2ccc(CCC(=O)O)n2CC(=O)Nc2cccc(Cl)c2C)cc1 returned TbPYK inhibitor inactive.
For O=C(COc1ccc(F)cc1)Nc1nccs1 the results were TbPYK inhibitor inactive, LmPK inh inconclusive, Cycloheximide cs 33, Shiga inhibitor 51, RE007 growth inh inactive and Giardia FBPA inh inactive.
`Cn1cc(Br)c(C(=O)Nc2nccs2)n1` gave TbPYK inhibitor inactive, LmPK inh inactive, Cycloheximide cs 27, Shiga inhibitor 43, RE007 growth inh inactive and Giardia FBPA inh inactive.
Screening CCC(=O)Nc1sc2c(c1C#N)CCC2 returned TbPYK inhibitor inactive, LmPK inh inactive, Cycloheximide cs inactive, Shiga inhibitor inactive, RE007 growth inh inactive and Giardia FBPA inh inactive.
C=CCOC(=O)N1CCC2CC1c1cc(-c3cccc(C)c3)ccc12 (stereo unspecified) was read as TbPYK inhibitor inactive and RE007 growth inh inactive.
For Cc1cccc(Nc2nnc(SC3CCOC3=O)s2)c1C (stereo unspecified) the results were TbPYK inhibitor inactive, LmPK inh inactive, Cycloheximide cs inactive, Shiga inhibitor inactive, RE007 growth inh inactive and Giardia FBPA inh inactive.
CC(=O)Cn1cnc2c(cnn2-c2ccc(C)c(C)c2)c1=O was read as TbPYK inhibitor inactive, LmPK inh inactive, Cycloheximide cs 54, Shiga inhibitor 91, RE007 growth inh inactive and Giardia FBPA inh inactive.
`Cn1cc(/C=C2\SC(=O)N(c3ccc(O)cc3)C2=O)c2ccccc21` gave TbPYK inhibitor inactive, LmPK inh inactive, Cycloheximide cs 45, Shiga inhibitor 91, RE007 growth inh inactive and Giardia FBPA inh inactive.
Cc1ccc(Nc2nc(-c3cccnc3)cs2)cc1Cl was read as TbPYK inhibitor inactive, LmPK inh inactive, Cycloheximide cs 44, Shiga inhibitor inactive, RE007 growth inh inactive and Giardia FBPA inh inactive.
CCc1cc2cc(C)cc(C)c2[nH]c1=S was read as TbPYK inhibitor 11µM, LmPK inh inconclusive, Cycloheximide cs inactive, Shiga inhibitor inactive, RE007 growth inh inactive and Giardia FBPA inh inactive.
`O=C1NC(=O)N(c2ccc3c(c2)OCO3)C(=O)/C1=C/c1cccs1` gave TbPYK inhibitor inconclusive, LmPK inh inactive, Cycloheximide cs inactive, Shiga inhibitor 48.7, RE007 growth inh inactive and Giardia FBPA inh inactive.
CC(C)CC(=O)Nc1ccc2c(c1)nc(CCN1CCOCC1)n2C was read as TbPYK inhibitor inactive, LmPK inh inactive, Cycloheximide cs inactive, Shiga inhibitor inactive and Giardia FBPA inh inactive.
COc1ccc(OCc2cc(C(=O)N3CCC(OC)CC3)no2)c2ccccc12 was read as TbPYK inhibitor inactive, LmPK inh inactive, Cycloheximide cs 41, Shiga inhibitor 126 and RE007 growth inh inactive.
`Cc1ccc(NC(=O)c2ccc(COc3ccccc3Cl)o2)cc1` gave TbPYK inhibitor inactive.
`O=C(N/N=C\c1cn(-c2ccccc2)nc1-c1ccccc1)c1ccc(Br)o1` gave TbPYK inhibitor inactive, LmPK inh inactive, Cycloheximide cs 14.4, Shiga inhibitor 79.8, RE007 growth inh inactive and Giardia FBPA inh inactive.
Screening O=C1c2ccccc2NC(c2ccc(O)c(O)c2)N1c1ccccc1Cl (stereo unspecified) returned TbPYK inhibitor inactive, LmPK inh inconclusive, Cycloheximide cs 27, Shiga inhibitor 41, RE007 growth inh inactive and Giardia FBPA inh inactive.
Cc1ccc(CNC(=O)CSc2nc3ccsc3c(=O)n2NC(=O)c2ccccc2)cc1 was read as TbPYK inhibitor inactive, LmPK inh inactive, Cycloheximide cs inactive, Shiga inhibitor inactive, RE007 growth inh inactive and Giardia FBPA inh inactive.
CCN=C1NN=C(c2cc(C)n(Cc3ccco3)c2C)CS1 was read as TbPYK inhibitor inactive, LmPK inh inactive, Cycloheximide cs 87, Shiga inhibitor 138, RE007 growth inh inactive and Giardia FBPA inh inactive.
COc1cccc(CNS(=O)(=O)c2ccc3c(c2)C(C)(C)C(=O)N3C)c1 was read as TbPYK inhibitor inactive, LmPK inh inactive, Cycloheximide cs inactive, Shiga inhibitor inactive and RE007 growth inh inactive.
`COc1ccc(C(=O)NN/C(C)=C/C(=O)c2ccccc2)cc1` gave TbPYK inhibitor inactive, LmPK inh inactive, Cycloheximide cs 11, Shiga inhibitor inactive, RE007 growth inh inactive and Giardia FBPA inh inactive.
Cc1cc(=O)[nH]c(N/N=C/c2ccc(-c3ccc([N+](=O)[O-])cc3)o2)n1 was read as TbPYK inhibitor inactive, LmPK inh inactive, Cycloheximide cs 12, Shiga inhibitor inactive, RE007 growth inh inactive and Giardia FBPA inh inactive.
For Fc1cccc(/C=N/NC(=S)Nc2ccccc2Cl)c1 the results were TbPYK inhibitor inactive, LmPK inh inactive, Cycloheximide cs 35.6, Shiga inhibitor inactive, RE007 growth inh inactive and Giardia FBPA inh inactive.
Screening O=C(NCc1ccc(F)cc1)c1cc(-c2ccc(Cl)cc2)n[nH]1 returned TbPYK inhibitor inactive.
`CCCCCOc1ccc(/C(C)=N/NC2=NCCN2)cc1` gave TbPYK inhibitor inactive, LmPK inh inactive, Cycloheximide cs inactive, Shiga inhibitor inactive, RE007 growth inh inconclusive and Giardia FBPA inh inactive.
For CN(C)/C=C(\C#N)C(=O)N/N=C/c1ccccc1 the results were TbPYK inhibitor inactive, LmPK inh inactive, Cycloheximide cs 27.5, Shiga inhibitor inactive, RE007 growth inh inactive and Giardia FBPA inh inactive.
Screening Fc1ccc(-n2nnc(-c3ccnc4ccccc34)n2)cc1 returned TbPYK inhibitor inactive, LmPK inh inactive, Cycloheximide cs 39.5, Shiga inhibitor 44.0, RE007 growth inh inactive and Giardia FBPA inh inactive.
`COc1cc(C(=O)NCC(=O)NCC2COc3ccccc3O2)cc(OC)c1OC` (stereo unspecified) gave TbPYK inhibitor inactive and RE007 growth inh inactive.
CC(C)NC(=S)Nc1ccc(Oc2ccccc2)cc1 was read as TbPYK inhibitor inactive, LmPK inh inactive, Cycloheximide cs inactive, Shiga inhibitor 29, RE007 growth inh inactive and Giardia FBPA inh inactive.
`O=C(NC(=S)NCCc1ccccn1)c1ccccc1` gave TbPYK inhibitor inactive, LmPK inh inactive, Cycloheximide cs 58, Shiga inhibitor 95, RE007 growth inh inactive and Giardia FBPA inh inactive.
O=C(COC(=O)c1ccccc1F)NC1CC1 was read as TbPYK inhibitor inactive and RE007 growth inh inactive.
`Fc1ccc(N2CCN(c3ncnc4[nH]ncc34)CC2)cc1` gave TbPYK inhibitor inactive.
For COc1ccc(CN(C)CCc2ccccn2)cc1OC the results were TbPYK inhibitor inactive, LmPK inh inactive, Cycloheximide cs inactive, Shiga inhibitor inactive, RE007 growth inh inactive and Giardia FBPA inh 6.3µM.

Assay outcomes (PubChem)
